Compounds without any hit were thinned out: in the full panel of roughly 83,000, 20% have a hit.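 Note: values are percent growth. 100 is the growth of untreated cells, values between 100 and 0 indicate rising inhibition; between -100 and 0 indicates cell death.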 The source made the active and inactive calls. How the source made its calls: active means growth percent below 10; inactive means the rest.
Experiments:
Test in all cases: NCI-60 one-dose screen, 48 h (100 = growth as untreated, 0 = no growth, -100 = all killed)
HCT-15 colon = test system: HCT-15 colon
HT29 colon = test system: HT29 colon
SNB-75 CNS = test system: SNB-75 CNS
SNB-19 CNS = test system: SNB-19 CNS
U251 CNS = test system: U251 CNS
SK-MEL-5 melanoma = test system: SK-MEL-5 melanoma
UACC-62 melanoma = test system: UACC-62 melanoma
LOX IMVI melanoma = test system: LOX IMVI melanoma
SK-MEL-28 melanoma = test system: SK-MEL-28 melanoma
SK-MEL-2 melanoma = test system: SK-MEL-2 melanoma
EKVX NSCLC = test system: EKVX NSCLC
SN12C renal = test system: SN12C renal
UO-31 renal = test system: UO-31 renal
TK-10 renal = test system: TK-10 renal
ACHN renal = test system: ACHN renal
CAKI-1 renal = test system: CAKI-1 renal
A498 renal = test system: A498 renal
CCRF-CEM leukemia = test system: CCRF-CEM leukemia
MOLT-4 leukemia = test system: MOLT-4 leukemia
PC-3 prostate = test system: PC-3 prostate

Measured: growth

CN(C)CCNc1ncc(F)c(-c2cnc3cc(-c4cnn(C)c4)ccn23)n1
inactive: HCT-15 colon; 0.005 µM 99.2% | HCT-15 colon; 30 µM 31.2% | HT29 colon; 0.005 µM 99.7% | HT29 colon; 30 µM 42.8% | SNB-75 CNS; 0.005 µM 100% | SNB-75 CNS; 30 µM 50% | SNB-19 CNS; 0.005 µM 97% | SNB-19 CNS; 30 µM 73.4% | U251 CNS; 0.005 µM 96.3% | U251 CNS; 30 µM 75.9% | SK-MEL-5 melanoma; 10 µM unless noted 101% [0.005 µM] | UACC-62 melanoma; 0.005 µM 98% | UACC-62 melanoma; 30 µM 82.7% | LOX IMVI melanoma; 0.005 µM 98.6% | LOX IMVI melanoma; 30 µM 19.9% | SK-MEL-28 melanoma; 0.005 µM 105% | SK-MEL-28 melanoma; 30 µM 96.7% | SK-MEL-2 melanoma; 0.005 µM 109% | SK-MEL-2 melanoma; 30 µM 64.6% | EKVX NSCLC; 0.005 µM 97% | EKVX NSCLC; 30 µM 70.1% | SN12C renal; 0.005 µM 98.4% | SN12C renal; 30 µM 30.7% | UO-31 renal; 0.005 µM 94% | UO-31 renal; 30 µM 17.1% | TK-10 renal; 0.005 µM 105% | TK-10 renal; 30 µM 56.4% | ACHN renal; 0.005 µM 96.7% | ACHN renal; 30 µM 15.5% | CAKI-1 renal; 0.005 µM 99.5% | CAKI-1 renal; 30 µM 15.5% | A498 renal; 0.005 µM 99% | A498 renal; 30 µM 41.9% | CCRF-CEM leukemia; 0.005 µM 101% | CCRF-CEM leukemia; 30 µM 14.1% | MOLT-4 leukemia; 0.005 µM 104%
active: MOLT-4 leukemia; 30 µM 1.39%

CCN(Cc1ccccc1)c1ccc(/C=C2\COc3ccccc3C2=O)cc1
inactive: HCT-15 colon; 10 µM 94% | HCT-15 colon; 100 µM 23.6% | HT29 colon; 10 µM 99.7% | SNB-75 CNS; 10 µM 93.2% | SNB-75 CNS; 100 µM 57.6% | SNB-19 CNS; 10 µM 98.9% | SNB-19 CNS; 100 µM 50.4% | PC-3 prostate; 10 µM 87.1% | PC-3 prostate; 100 µM 26.5% | SK-MEL-5 melanoma; 10 µM 102% | UACC-62 melanoma; 10 µM 87% | UACC-62 melanoma; 100 µM 31% | LOX IMVI melanoma; 10 µM 96.3% | LOX IMVI melanoma; 100 µM 37.5% | SK-MEL-28 melanoma; 10 µM 99.9% | SK-MEL-28 melanoma; 100 µM 53.1% | SK-MEL-2 melanoma; 10 µM 102% | SK-MEL-2 melanoma; 100 µM 21.8% | SN12C renal; 10 µM 94.5% | SN12C renal; 100 µM 53.2% | UO-31 renal; 10 µM 83.8% | UO-31 renal; 100 µM 18.6% | TK-10 renal; 10 µM 119% | TK-10 renal; 100 µM 53.3% | ACHN renal; 10 µM unless noted 101% | A498 renal; 10 µM 91.3% | A498 renal; 100 µM 40.2% | MOLT-4 leukemia; 10 µM 78.6% | MOLT-4 leukemia; 100 µM 10.5%
active: HT29 colon; 100 µM 5.56% | SK-MEL-5 melanoma; 100 µM 6.96%

CN1CCN(c2ccc(Nc3ncc(C(N)=O)c(NCCCNC(=O)C4CCC4)n3)cc2)CC1
inactive: HCT-15 colon; 10 µM unless noted 111% | HT29 colon; 10 µM unless noted 44.4% | SNB-75 CNS; 10 µM unless noted 67.7% | SNB-19 CNS; 10 µM unless noted 63.9% | U251 CNS; 10 µM unless noted 67% | PC-3 prostate; 10 µM unless noted 77.6% | SK-MEL-5 melanoma; 10 µM unless noted 92.3% | UACC-62 melanoma; 10 µM unless noted 108% | LOX IMVI melanoma; 10 µM unless noted 64.8% | SK-MEL-28 melanoma; 10 µM unless noted 103% | SK-MEL-2 melanoma; 10 µM unless noted 71.3% | EKVX NSCLC; 10 µM unless noted 99.2% | SN12C renal; 10 µM unless noted 36.3% | UO-31 renal; 10 µM unless noted 40.1% | TK-10 renal; 10 µM unless noted 39.8% | ACHN renal; 10 µM unless noted 61.8% | CAKI-1 renal; 10 µM unless noted 35.1% | A498 renal; 10 µM unless noted 137% | CCRF-CEM leukemia; 10 µM unless noted 14.2% | MOLT-4 leukemia; 10 µM unless noted 18%

COc1ccc(C(=O)/C=C/c2ccc(OCc3cccc(C(F)(F)F)c3)c(OC)c2)cc1OC
inactive: HCT-15 colon; 10 µM 73% | HCT-15 colon; 100 µM 14.4% | HT29 colon; 10 µM 54.3% | HT29 colon; 100 µM 19.6% | SNB-75 CNS; 10 µM 93.6% | SNB-19 CNS; 10 µM 93.9% | U251 CNS; 10 µM 75% | SK-MEL-5 melanoma; 10 µM 76.5% | UACC-62 melanoma; 10 µM 78.4% | UACC-62 melanoma; 100 µM 20.7% | LOX IMVI melanoma; 10 µM 51% | LOX IMVI melanoma; 100 µM 10% | SK-MEL-28 melanoma; 10 µM 101% | SK-MEL-28 melanoma; 100 µM 46.3% | SK-MEL-2 melanoma; 10 µM 89.1% | SK-MEL-2 melanoma; 100 µM 32.6% | EKVX NSCLC; 10 µM 114% | EKVX NSCLC; 100 µM 16.1% | SN12C renal; 10 µM 97% | SN12C renal; 100 µM 17% | UO-31 renal; 10 µM 67.2% | UO-31 renal; 100 µM 24.6% | TK-10 renal; 10 µM 117% | ACHN renal; 10 µM unless noted 93.4% | CCRF-CEM leukemia; 10 µM 51.1% | CCRF-CEM leukemia; 100 µM 12.6% | MOLT-4 leukemia; 10 µM 42.2%
active: SNB-75 CNS; 100 µM -27.5% | SNB-19 CNS; 100 µM -21.9% | U251 CNS; 100 µM -51.7% | SK-MEL-5 melanoma; 100 µM -34.4% | TK-10 renal; 100 µM 7.32% | MOLT-4 leukemia; 100 µM -3.95%

CC(C)(C)c1cc(C(C)(C)c2ccccc2)cc(Cc2cc(C(C)(C)c3ccccc3)cc(C(C)(C)C)c2O)c1O
inactive: HCT-15 colon; 10 µM unless noted 95.8% | HT29 colon; 10 µM unless noted 93.3% | SNB-75 CNS; 10 µM unless noted 94.5% | SNB-19 CNS; 10 µM unless noted 106% | U251 CNS; 10 µM unless noted 94.3% | PC-3 prostate; 10 µM unless noted 74.9% | SK-MEL-5 melanoma; 10 µM unless noted 97.4% | UACC-62 melanoma; 10 µM unless noted 92.3% | LOX IMVI melanoma; 10 µM unless noted 89.5% | SK-MEL-28 melanoma; 10 µM unless noted 106% | SK-MEL-2 melanoma; 10 µM unless noted 72.1% | EKVX NSCLC; 10 µM unless noted 110% | SN12C renal; 10 µM unless noted 95.7% | UO-31 renal; 10 µM unless noted 80.9% | TK-10 renal; 10 µM unless noted 98.1% | ACHN renal; 10 µM unless noted 102% | CAKI-1 renal; 10 µM unless noted 104% | A498 renal; 10 µM unless noted 125% | CCRF-CEM leukemia; 10 µM unless noted 66.1% | MOLT-4 leukemia; 10 µM unless noted 54.4%

CC(=O)/C=C/c1ccc(OCc2ccc(Cl)cc2)cc1
inactive: HCT-15 colon; 10 µM 96.7% | HCT-15 colon; 100 µM 42% | HT29 colon; 10 µM 94.3% | HT29 colon; 100 µM 36.2% | SNB-75 CNS; 10 µM 91% | SNB-75 CNS; 100 µM 35.6% | SNB-19 CNS; 10 µM 105% | SNB-19 CNS; 100 µM 51.7% | U251 CNS; 10 µM 88.3% | U251 CNS; 100 µM 33.9% | PC-3 prostate; 10 µM 90% | PC-3 prostate; 100 µM 36.1% | SK-MEL-5 melanoma; 10 µM 97.7% | UACC-62 melanoma; 10 µM 95.5% | UACC-62 melanoma; 100 µM 24.6% | LOX IMVI melanoma; 10 µM 86.7% | LOX IMVI melanoma; 100 µM 32.2% | SK-MEL-28 melanoma; 10 µM 112% | SK-MEL-28 melanoma; 100 µM 26.1% | SK-MEL-2 melanoma; 10 µM 101% | EKVX NSCLC; 10 µM 116% | EKVX NSCLC; 100 µM 28.8% | SN12C renal; 10 µM 102% | SN12C renal; 100 µM 48.6% | UO-31 renal; 10 µM 91.4% | UO-31 renal; 100 µM 21% | TK-10 renal; 10 µM 77.6% | TK-10 renal; 100 µM 27.9%
active: SK-MEL-5 melanoma; 100 µM -37% | SK-MEL-2 melanoma; 100 µM 4.19%
